Values without a mark were called inactive. Records with an inconclusive call do not appear. Entries that show only a call come without a potency. Active and inactive are the calls of the source. Unless noted, the call rests on the fitted dose curve; in most records, active means well fitted curve in the direction sought with a large enough effect in the repeat runs; inconclusive means weak or mixed curves; inactive means no such curve, though single readings can be large; an effect the other way counts as inactive or inconclusive.
Columns and labels:
[1] = A CellTox Green Cytotoxicity Assay to monitor cytotoxicity in HEK293 cells - 32 hour (AID 1224881); further: nearly all actives have a fitted effect of over 40% in size
Summary of the method: (§1)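 Dead-cell fluorescence measured kinetically: asymmetric cyanine dye, HEK293, 600 cells/well, 5 h settle, 23 nL cpd/DMSO, 37 C, reads 0–40 h every 8 h.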

[2] = A CellTox Green Cytotoxicity Assay to monitor cytotoxicity in HepG2 cells - 0 hour (AID 1224882); further: nearly all actives have a fitted effect of over 35% in size
Summary of the method: (§2)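 First, HepG2 cells (600/well) mixed with reagent were plated; second, after 5 h at 37 C they received compounds via pintool; third, fluorescence was measured at 0 h through 40 h at 8 h intervals.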

[3] = A CellTox Green Cytotoxicity Assay to monitor cytotoxicity in HepG2 cells - 32 hour (AID 1224883); further: nearly all actives have a fitted effect of over 50% in size; further: potency means the concentration at half of the fitted maximal effect
Summary of the method: as §2

[4] = A CellTox Green Cytotoxicity Assay to monitor cytotoxicity in HEK293 cells - 8 hour (AID 1224884); further: nearly all actives have a fitted effect of over 35% in size
Summary of the method: as §1

[5] = qHTS RealTime-Glo MT Cell Viability Assay in HepG2 cells - 16 hour (AID 1224885); further: nearly all actives have a fitted effect of over 50% in size
Summary of the method: (§3)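 Cell number in HepG2 cultures estimated from NanoLuc luminescence generated by metabolic reduction of a prosubstrate by living cells. The homogeneous, nonlytic format allowed repeated reads at 0, 8, 16, 24, 32 and 40 h of compound exposure.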

[6] = qHTS RealTime-Glo MT Cell Viability Assay in HEK293 cells - 24 hour (AID 1224886); further: nearly all actives have a fitted effect of over 50% in size; further: potency means the concentration at half of the fitted maximal effect
Summary of the method: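 Homogeneous bioluminescent viability format in HEK293 cells (600 cells/well). Following 5 h at 37 C/5% CO2, 23 nL compound was pintooled; the signal was measured repeatedly during 40 h incubation.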

[7] = qHTS RealTime-Glo MT Cell Viability Assay in HEK293 cells - 8 hour (AID 1224887); further: top concentration of the series differs between compounds; nearly all actives have a fitted effect of over 50% in size
Summary of the method: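 600 HEK293 cells per well, dispensed already mixed with RealTime-Glo MT reagents. Compound dosing came 5 h later. The same wells were read for luminescence at 0, 8, 16, 24, 32 and 40 h of exposure at 37 C.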

[8] = A CellTox Green Cytotoxicity Assay to monitor cytotoxicity in HEK293 cells - 16 hour (AID 1224888); further: nearly all actives have a fitted effect of over 35% in size
Summary of the method: as §1

[9] = A CellTox Green Cytotoxicity Assay to monitor cytotoxicity in HepG2 cells - 8 hour (AID 1224890); further: nearly all actives have a fitted effect of over 45% in size
Summary of the method: as §2

[10] = qHTS assay to identify small molecule antagonists of the androgen receptor (AR) signaling pathway using the MDA cell line in the presence of 0.5 nM R1881 - cell viability counter screen (AID 1259242); further: nearly all actives have a fitted effect of over 45% in size
Summary of the method: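 qHTS format. MDA-kb2 (MMTV-luc, AR/GR responsive) + cpd + 0.5 nM R1881 final, 16 hr 37C/0% CO2 → CellTiter-Fluor 30 min → fluorescence intensity.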

[11] = target: Androgen receptor (Homo sapiens) (UniProt P10275); experiment: qHTS assay to identify small molecule antagonists of the androgen receptor (AR) signaling pathway using the MDA cell line in the presence of 0.5 nM R1881 (AID 1259243)
Chain of Androgen receptor (Homo sapiens) (P10275 whole entry, looked up): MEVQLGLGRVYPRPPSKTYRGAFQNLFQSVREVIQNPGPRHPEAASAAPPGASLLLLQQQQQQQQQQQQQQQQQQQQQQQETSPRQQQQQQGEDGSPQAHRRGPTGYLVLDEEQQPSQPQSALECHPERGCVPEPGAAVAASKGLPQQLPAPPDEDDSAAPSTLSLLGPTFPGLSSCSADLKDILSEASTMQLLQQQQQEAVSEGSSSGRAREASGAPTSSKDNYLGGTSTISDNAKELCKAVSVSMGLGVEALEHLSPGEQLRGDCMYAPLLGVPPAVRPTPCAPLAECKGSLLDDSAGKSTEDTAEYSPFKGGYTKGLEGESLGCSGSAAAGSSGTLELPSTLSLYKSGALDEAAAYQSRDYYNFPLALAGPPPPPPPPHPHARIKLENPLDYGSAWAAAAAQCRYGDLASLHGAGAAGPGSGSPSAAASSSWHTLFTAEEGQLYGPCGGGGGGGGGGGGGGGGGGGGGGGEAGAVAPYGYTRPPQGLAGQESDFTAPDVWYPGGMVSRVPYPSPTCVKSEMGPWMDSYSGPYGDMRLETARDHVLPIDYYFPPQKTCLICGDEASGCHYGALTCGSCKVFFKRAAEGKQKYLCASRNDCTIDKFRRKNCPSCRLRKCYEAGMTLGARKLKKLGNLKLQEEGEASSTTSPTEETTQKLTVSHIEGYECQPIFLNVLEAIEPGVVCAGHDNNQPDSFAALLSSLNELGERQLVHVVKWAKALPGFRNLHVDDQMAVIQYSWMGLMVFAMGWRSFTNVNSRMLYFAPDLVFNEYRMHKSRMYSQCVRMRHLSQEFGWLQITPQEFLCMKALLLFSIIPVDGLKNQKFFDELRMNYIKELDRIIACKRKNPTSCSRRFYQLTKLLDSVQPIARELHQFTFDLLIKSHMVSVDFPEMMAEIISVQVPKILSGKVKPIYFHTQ
Summary of the method: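 Antagonist mode quantitative HTS in MDA-kb2 MMTV-luciferase cells, agonist R1881 at 0.5 nM final, 16 hr exposure at 37C and 0% CO2, luminescent detection.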

[12] = target: Estrogen receptor (Homo sapiens) (UniProt P03372); experiment: qHTS assay to identify small molecule antagonists of the estrogen receptor alpha (ER-alpha) signaling pathway using the BG1 cell line in the presence of 0.1 nM 17-beta-estradiol (AID 1259244); further: nearly all actives have a fitted effect of over 50% in size; further: potency means the concentration at half of the fitted maximal effect
Chain of Estrogen receptor (Homo sapiens) (P03372 whole entry, looked up): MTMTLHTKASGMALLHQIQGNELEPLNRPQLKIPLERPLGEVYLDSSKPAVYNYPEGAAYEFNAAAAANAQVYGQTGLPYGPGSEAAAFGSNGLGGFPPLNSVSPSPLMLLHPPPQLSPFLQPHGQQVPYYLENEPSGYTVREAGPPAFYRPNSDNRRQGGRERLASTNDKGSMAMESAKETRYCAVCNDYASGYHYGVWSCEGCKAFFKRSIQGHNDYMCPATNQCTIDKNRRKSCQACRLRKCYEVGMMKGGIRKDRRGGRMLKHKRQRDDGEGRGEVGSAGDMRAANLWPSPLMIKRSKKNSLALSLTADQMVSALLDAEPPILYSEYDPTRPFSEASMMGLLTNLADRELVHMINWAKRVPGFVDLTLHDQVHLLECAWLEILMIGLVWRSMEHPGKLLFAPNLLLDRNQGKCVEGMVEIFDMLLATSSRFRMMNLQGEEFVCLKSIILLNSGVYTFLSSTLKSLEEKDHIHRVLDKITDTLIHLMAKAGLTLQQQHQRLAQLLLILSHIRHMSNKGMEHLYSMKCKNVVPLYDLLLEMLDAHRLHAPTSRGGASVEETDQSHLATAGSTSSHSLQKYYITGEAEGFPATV
Summary of the method: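 Reporter is a stably transfected luciferase under four estrogen responsive elements in VM7Luc4E2 cells expressing native full-length ER-alpha; inhibition of 0.1 nM (final) 17beta-estradiol-driven signal over 22 h is read by luminescence.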

[13] = qHTS assay to identify small molecule phospholipidosis (PLD) inducers (AID 1259344; active means well fitted curve in the direction sought with a large enough effect; an effect the other way counts as inactive or inconclusive; further: potency means the concentration at half of the fitted maximal effect)
Summary of the method: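 Accumulated phospholipid, stained red by LipidTOX during 24 h compound treatment of HepG2 cells at 37 C, is quantified from images as pit number and intensity, normalised per cell using Hoechst-stained nuclei.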

[14] = qHTS assay to identify small molecule HDAC inhibitors (AID 1259364);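 further: wild-type HCT-116 cells with endogenous class I/II HDAC activity; top concentration of the series differs between compounds; nearly all actives have a fitted effect of over 45% in size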
Summary of the method: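 Quantitative high-throughput format: overnight-seeded HCT-116 cells got compounds for 2 hr at 37C; HDAC-Glo I/II reagent added, 30 min RT, luminescence measured.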

[15] = qHTS assay to identify small molecule HDAC inhibitors - cell viability counter screen (AID 1259365)
Summary of the method: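 CellTiter-Glo luminescence (30 min, room temperature) reported viability after a 2 h compound exposure at 37 C. Cells: wild-type HCT-116, 1,500 per well, seeded the night before.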

[16] = qHTS assay to identify small molecule agonists of the sonic hedgehog signaling (Shh) pathway - cell viability counter screen (AID 1259366); further: nearly all actives have a fitted effect of over 50% in size
Summary of the method: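 Cytotoxicity counter screen: CellTiter-Fluor reagent added after 23 h compound exposure, then 1 h at 37C and fluorescence read. Cells were 3T3 Gli1-Luc, seeded 2,000 per well and dosed 4 h post-plating.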

[17] = qHTS assay to identify small molecule antagonists of the sonic hedgehog signaling (Shh) pathway - cell viability counter screen (AID 1259367); further: nearly all actives have a fitted effect of over 55% in size
Summary of the method: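 CellTiter-Fluor signal in conditioned medium-stimulated 3T3 Gli1-Luc cells, 23 hr compound exposure, 37C.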

[18] = qHTS assay to identify small molecule agonists of the sonic hedgehog signaling (Shh) pathway (AID 1259368; calls by dose curve;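 further: NIH/3T3-derived 3T3Gli1-Luc cells carrying a stable Gli1-driven firefly luciferase reporter; series mostly up to about 92 µM; nearly all actives have a fitted effect of over 15% in size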)
Summary of the method: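 Quantitative high-throughput format using a Gli1-driven firefly luciferase reporter line derived from NIH/3T3 cells. After a 24 hr compound treatment at 37 C and 5% CO2, luminescence reported Gli1 response element activity.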

[19] = qHTS assay to identify small molecule antagonists of the estrogen receptor alpha (ER-alpha) signaling pathway using the BG1 cell line in the presence of 0.1 nM 17-beta-estradiol - cell viability counter screen (AID 1259241); further: nearly all actives have a fitted effect of over 40% in size; further: potency means the concentration at half of the fitted maximal effect
Summary of the method: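 Cytotoxicity counter-screen: live-cell protease activity measured by fluorescence (30 min reagent step) in the same wells. Cells were VM7Luc4E2 with endogenous ER-alpha and ERE-driven luciferase, treated 22 hr at 37C alongside 0.1 nM 17beta-estradiol final.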

[20] = qHTS RealTime-Glo MT Cell Viability Assay in HepG2 cells - 0 hour (AID 1224889); further: nearly all actives have a fitted effect of over 50% in size
Summary of the method: as §3

Row | Compound | Potency [1] | Potency [2] | Potency [3] | Potency [4] | Potency [5] | Potency [6] | Potency [7] | Potency [8] | Potency [9] | Potency [10] | Potency [11] | Potency [12] | Potency [13] | Potency [14] | Potency [15] | Potency [16] | Potency [17] | outcome [18] | Potency [19] | Potency [20]
1 | CN1CCC(=C2c3ccccc3Sc3ccccc32)CC1 | inactive | inactive | 23.9 µM (active) | inactive | inactive | inactive | inactive | inactive | inactive | inactive | 23.7 µM (active) | inactive | 10 µM (active) | inactive | inactive | inactive | inactive | inactive | – | –
2 | CC1CCC(=O)C1=O (stereo not given) | inactive | inactive | inactive | inactive | inactive | inactive | inactive | inactive | inactive | inactive | – | inactive | – | inactive | – | inactive | inactive | inactive | inactive | –
3 | CCCCC(CC)COC(=O)COc1ccc(Cl)cc1Cl (stereo not given) | inactive | inactive | inactive | inactive | inactive | inactive | inactive | – | inactive | inactive | – | – | – | inactive | inactive | – | inactive | inactive | inactive | inactive
4 | Cc1nn(C)c(Oc2ccccc2)c1/C=N/OCc1ccc(C(=O)OC(C)(C)C)cc1 | inactive | inactive | inactive | inactive | inactive | 0.0049 µM (active) | inactive | inactive | inactive | – | 0.0273 µM (active) | 0.0122 µM (active) | – | inactive | inactive | inactive | inactive | inactive | 0.0137 µM (active) | –
5 | C=CC1CC2C=CC1C2 (stereo not given) | inactive | inactive | inactive | inactive | inactive | inactive | inactive | inactive | inactive | inactive | – | inactive | – | inactive | inactive | inactive | inactive | inactive | inactive | –
6 | CN(C)CCCN1c2ccccc2Sc2ccccc21 | inactive | inactive | 23.9 µM (active) | inactive | inactive | inactive | inactive | inactive | inactive | inactive | – | – | – | inactive | inactive | – | – | inactive | inactive | –
7 | CCC(CC)Nc1ccc(C)c(C)c1 | inactive | inactive | inactive | inactive | inactive | inactive | – | inactive | inactive | inactive | – | inactive | – | inactive | inactive | inactive | inactive | inactive | inactive | inactive
8 | CCO[Si](CCCCl)(OCC)OCC | inactive | inactive | inactive | inactive | inactive | inactive | – | – | inactive | inactive | – | inactive | – | inactive | inactive | inactive | inactive | inactive | inactive | inactive
